# Measurements: PubChem BioAssay (NCI)
# Compounds without any hit were thinned out: in the full panel of roughly 83,000, 20% have a hit.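 48-hour exposure, single concentration, 96-well plates; percent growth endpoint where 0 means no net growth. Active: below 10.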 Active and inactive are the calls of the source.
# System: HL-60(TB) leukemia
# Assay: NCI-60 one-dose screen, 48 h (100 = growth as untreated, 0 = no growth, -100 = all killed)
# Conditions: 10 µM unless noted
row,Compound,growth
1,COc1ccc(CN2[C@H](C(=O)NCc3ccc(C(=O)NO)cc3)Cc3c([nH]c4ccccc34)[C@H]2C2CC2)cc1,11% (inactive)
2,N#Cc1c(-c2cccc(Cl)c2Cl)cc(-c2c[nH]c3ccccc23)[nH]c1=O,62.1% (inactive)
3,O=C(c1ccccc1)c1ccc2nc(-c3cccc(Cl)c3)[nH]c2c1,97.6% (inactive)
4,O=C1Nc2ccc(Cl)cc2/C1=C/c1cccc(OCc2ccccc2)c1,8.8% (active)
5,COc1ccc2[nH]c(O)c(N=Nc3nc(-c4ccccc4)cs3)c2c1,71.6% (inactive)
6,O=C(Nc1ccc(I)cc1F)c1cc(-c2ccc(F)cc2F)ccc1O,-30.4% (active)
7,CC(Nc1ncnc2ccc(-c3ccc4oc(N)nc4c3)cc12)c1ccccc1 (configuration not stated),-71.4% (active)
